Records with an inconclusive call do not appear. Entries that show only a call come without a potency. Some compounds were tested as several samples or in several runs, with calls that do not always agree. Active and inactive are the calls of the source. The call rests on the fitted dose curve.
Test: qHTS assay to identify small molecule agonists of the hypoxia (HIF-1) signaling pathway - cell viability counter screen (AID 1224844); further: nearly all actives have a fitted effect of over 50% in size
Conditions: HRE-bla ME-180 viability, CellTiter-Glo luminescence, 17 h; series mostly up to 76.8 µM
Excerpt: National Center for Advancing Translational Sciences [NCATS]
NIH Chemical Genomics Center [NCGC]
U.S. Environmental Protection Agency [EPA]
National Institutes of Environmental Health Sciences [NIEHS]
National Toxicology Program [NTP]
U.S. Food and Drug Administration [FDA]
Hypoxia-inducible factor-1 (HIF-1) is the major hypoxia-regulated transcription factor that controls cellular responses to low oxygen concentration. HIF-1 is composed of two subunits: hypoxia responsive HIF-1-alpha and constitutively expressed HIF-1-beta, which is also known as aryl hydrocarbon receptor nuclear translocator. During hypoxic conditions, HIF-1-alpha heterodimerizes with HIF-1-beta and translocates into the nucleus where the HIF-1 complex binds to the hypoxia-response element (HRE) and activates expression of target genes such as VEGF (vascular endothelial growth factor). The HIF-1 pathway is essential to normal growth and development, and is involved in the pathophysiology of cancer, inflammation, and ischemia.
Using a beta-lactamase reporter-gene under control of the hypoxia response element, a cell-based assay [CellSensor(TM) HRE-bla ME-180 from Life Technologies, Carlsbad, CA] was used to measure hypoxia-induced signaling. Tox21 10K library compounds were measured for their ability to induce the reporter gene activity. The cytotoxicity of the Tox21 compound library against HRE-bla ME-180 cell line was tested in parallel by measuring cell viability using CellTiter-Glo assay (Promega, Madison, WI) in the same assay wells.
Tox21 Assay Protocol Summary:
HRE-bla ME-180 cells were dispensed at 2,000 cells per well in 6 uL of assay medium containing 0.5% dialyzed FBS into black wall/clear-bottom 1536-well plates using a Multidrop Combi (Thermo Scientific, Waltham, MA) dispenser. After the assay plates were incubated at 37C and 5% CO2 for 5 hrs, 23 nL of compounds dissolved in DMSO, positive controls or DMSO only was transferred to each well of the assay plate using a Pintool station (Kalypsys, San Diego, CA). The assay plates were incubated at 37C and 5% CO2 for 17 hrs. One uL of LiveBLAzerTM B/G FRET substrate (CCF4-AM) (Life Technologies) was added to each well using a Flying Reagent Dispenser (FRD, Aurora Discovery, San Diego, CA). After 2 hr incubation at room temperature, fluorescence intensity (405 nm excitation, 460 nm and 530 nm emissions) was measured using an Envision plate reader (PerkinElmer, Shelton, CT). For cytotoxicity, 4 ul/well of CellTiter-Glo reagent was added into the assay plates using an FRD. After 30 min incubation at room temperature, the luminescence intensity was measured using a ViewLux plate reader (PerkinElmer).
Potency means the concentration at half of the fitted maximal effect.

SMILES | Potency
c1ccc2c(c1)CCCC2 | inactive
Sc1ccccc1 | inactive
Clc1cnc(Oc2ccc(Oc3ncc(Cl)cc3Cl)cc2)c(Cl)c1 | inactive
C[C@H]1C(=O)O[C@@H]2CCN3CC=C(COC(=O)[C@](C)(O)[C@]1(C)O)[C@H]23 | inactive
CC(C)(C)C(=O)CCl | inactive
COS(=O)(=O)OC | inactive
Cl[C@H]1OCCO[C@@H]1Cl | inactive
Cc1ccc(N=C=O)cc1N=C=O | 24.5 µM (active) and inactive
Nc1cc(Cl)cc(Cl)c1 | inactive
C/C=C/c1ccc2c(c1)OCO2 | inactive
ClC(Cl)c1ccccc1 | inactive
C=CCN=C=S | inactive
CN(C)C(=O)C(c1ccccc1)c1ccccc1 | inactive
CC12CC1(C)C(=O)N(c1cc(Cl)cc(Cl)c1)C2=O (stereo not given) | inactive
FC(F)(F)c1ccc(Cl)cc1 | inactive
CCCCCCCCCCCCCCCCCC(=O)O | inactive
CCNc1nc(Cl)nc(NC(C)C)n1 | inactive
CN(C)CCC#N | inactive
O=C(O)COc1ccccc1 | inactive
C=C(C)C(=O)OCC(CC)CCCC (stereo not given) | inactive

SMILES | Potency
COc1nc(NC(C)C)nc(NC(C)C)n1 | inactive
CC[N+](=O)[O-] | inactive
CC(=O)C1CCOC1=O (stereo not given) | inactive
Nc1ccc([As](=O)(O)O)cc1 | inactive
Cc1cccc(C)c1N | inactive
Nc1cccc(Cl)c1 | inactive
COc1cc(-c2ccc(N)c(OC)c2)ccc1N | inactive
Cc1ccc(O)c(C)c1 | inactive
CC(C)CCCCCCOC(=O)c1ccccc1C(=O)OCCCCCCC(C)C | inactive
C=CC(=O)OCCCCCC(C)C | inactive
C=CC#N | inactive
C[C@]12CC[C@H](O)CC1=CC[C@@H]1[C@@H]2CC[C@]2(C)C(=O)CC[C@@H]12 | inactive
Nc1nc(N)nc(NC2CC2)n1 | inactive
N#CN=C(N)N | inactive
CNC(=O)O/N=C/C(C)(C)S(C)=O (stereo not given) | inactive
[N-]=[N+]=CC(=O)OC[C@H](N)C(=O)O | inactive
N#Cc1cccc(C#N)c1 | inactive
Cc1cccc(N)c1C | inactive
CNC(=O)O/N=C/C(C)(C)S(C)(=O)=O | inactive
Nc1ncc([N+](=O)[O-])s1 | inactive

— PubChem BioAssay (Tox21)
